Screening data as filed in PubChem BioAssay.
HP1b chromo inh = HP1-beta chromodomain-methylated histone interaction inhibition; P83916; AlphaScreen HP1-beta / biotin-H3K9me3 peptide binding; Potency, µM (series often up to 114 µM), most hits filed as inhibitors; 0.56% of 390,000 active; further: nearly all actives have a fitted effect of over 70% in size
Target sequence (P83916 whole entry, looked up): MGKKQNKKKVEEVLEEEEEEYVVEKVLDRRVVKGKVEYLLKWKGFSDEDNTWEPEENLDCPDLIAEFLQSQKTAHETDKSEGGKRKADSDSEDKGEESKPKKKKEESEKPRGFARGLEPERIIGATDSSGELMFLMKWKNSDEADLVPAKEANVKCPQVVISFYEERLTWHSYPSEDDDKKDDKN
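Compound inhibition of the preformed complex between 50 nM HP1-beta and 50 nM biotinylated H3K9me3 peptide was read by AlphaScreen. Buffer was PBS pH 7.4 with 0.01% Tween-20. Incubations ran 30 min at room temperature, with 10 ug/mL donor/acceptor beads.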
JMJD2A Tudor inh = JMJD2A Tudor domain (human) inhibition. O75164. AlphaScreen JMJD2A-Tudor / H3K4me3 peptide binding. Potency, µM (series often up to 114 µM), most hits filed as inhibitors. 4.4% of 390,000 active. AID 504339; further: nearly all actives have a fitted effect of over 50% in size
Six1-Eya2 blk = Six1/Eya2 interaction inhibition; AlphaScreen GST-Six1/His-Eya2 binding, biochemical; hits give low values; activity change, % (test concentration not listed); 0.56% of 360,000 active; AID 651725; in the data active means activity change below about -65%; inconclusive means mostly about -30% to -63%
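GST-Six1 + His-Eya2 (5X stock: 250/500 nM); Tris pH 8.0, 300 mM NaCl, 0.05% BSA, 0.02% Tween 20; GSH donor/Ni acceptor beads; 1 h 37 °C dark; AlphaScreen readout.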
G9a inh = blocks human histone lysine methyltransferase G9a; G9a H3K9 monomethylation, AlphaScreen, 2 h; AID 504332; Potency, µM (series often up to 102 µM), usual class: inhibitors; 8.8% of 350,000 active; Q96KQ7; further: nearly all actives have a fitted effect of over 75% in size
Target sequence (Q96KQ7 913-1193 limits assumed): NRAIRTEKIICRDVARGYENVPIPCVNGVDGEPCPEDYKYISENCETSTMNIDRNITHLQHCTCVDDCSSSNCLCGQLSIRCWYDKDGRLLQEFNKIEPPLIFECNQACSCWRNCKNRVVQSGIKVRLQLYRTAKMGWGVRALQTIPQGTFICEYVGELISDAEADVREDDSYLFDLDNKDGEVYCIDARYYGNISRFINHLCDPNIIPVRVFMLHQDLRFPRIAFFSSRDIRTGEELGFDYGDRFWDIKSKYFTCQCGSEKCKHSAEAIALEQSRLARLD
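Readings reflect AlphaScreen signal from monomethyl-H3K9 antibody detection. HMT at 20 nM; substrate b-H3K9 500 nM; cofactor SAM 20 uM; 2 h RT reaction; compounds tested as titrations in qHTS with 15 min preincubation.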
CtBP-E1A blk = inhibitors of CtBP/E1A interaction; AlphaScreen GST-E1A/His-CtBP binding, 1536-well; hits give low values; activity change, % (concentration not given with the values); AID 651724; 0.49% of 340,000 active; in the data active means activity change below about -65%; inconclusive means mostly about -30% to -63%
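Homogeneous bead-based format: GST-tagged E1A captured on glutathione donor beads, His-tagged CtBP on nickel acceptor beads; compounds precede bead addition by 2 h at 37 °C.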
BAZ2B inh = inhibitors of human BAZ2B bromodomain; AID 504333; AlphaScreen BAZ2B-H3K14Ac peptide displacement; Q9UIF8; 4.4% of 360,000 active; Potency, µM (highest dose often 114 µM), actives largely listed as inhibitors; further: nearly all actives have a fitted effect of over 60% in size
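BAZ2B (50 nM) with biotin-H3(5-23)K14Ac peptide (50 nM) in PBS pH 7.4, 0.01% Tween-20, preformed 30 min, then compound 30 min at room temperature; top concentration 110uM. AlphaScreen streptavidin donor/nickel chelate acceptor beads (10 ug/mL final), 20 min dark, signal read.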
Numbers stand for hits; i = inactive; ? = inconclusive; nt = no result given; ! = not confirmed by another sample; [ ] = dose if it differs, or a comment. Compounds with a hit are over-represented: about 10% of the library has one in this group of screens. Unless noted, the call rests on the fitted dose curve; in most records, active means well fitted inhibition curve with a large enough effect; inconclusive means small, poorly fitted or top-dose-only effect; inactive means no such curve, though single readings can be large or run the other way.

SMILES	HP1b chromo inh	JMJD2A Tudor inh	Six1-Eya2 blk	G9a inh	CtBP-E1A blk	BAZ2B inh
CCOC(=O)C1CCN(/C=C2/C(=O)NC(=O)N(c3ccc(OCC)cc3)C2=O)CC1	i	i	i	?	i	i
CC(C)Oc1ccc(CNC(=O)Oc2ccccc2)cc1	i	i	i	?	i	i
O=C(Oc1ccccc1)N1CCC2(CCCN(Cc3ccccc3)C2)CC1	nt	nt	nt	i[12.7 µM]	nt	nt
CCCCCC(O)C1C(=O)OC(C)C(O)\C=C/C=C\C=C/C=C\C=C(\C)C(O)C(O)C(O)CC(O)CC(O)CC(O)CC(O)CC1O (stereo not drawn)	nt	nt	nt	i[12.7 µM]	nt	nt
CNCCc1ccc(O)c(O)c1	?	i	i	31.6µM	i	nt
COc1cc(/C=C(/C)[N+](=O)[O-])ccc1OCc1ccccc1Cl	i	i	i	10µM	i	?
COc1ccc(CN2CCN(Cc3ccccc3)CC2)c(OC)c1	i	?	i	i	i	?
COc1cc(C)c(CNCCc2c[nH]c3ccccc23)cc1C	?	22.4µM	?	?	nt	39.8µM
C[N+]1([O-])[C@@H]2CC(OC(=O)[C@@H](CO)c3ccccc3)C[C@@H]1[C@H]1O[C@H]12 (stereo partly drawn)	nt	nt	nt	i	nt	nt
CCOc1ccc(-n2c(O)c(N=Nc3c(C)n(C)n(-c4ccccc4)c3=O)c(=O)[nH]c2=O)cc1	i	25.1µM	-89.7	i	-91.2	14.1µM
COc1cccc(NC(=O)c2ccc[n+](C)c2)c1	i	?	i	39.8µM	nt	i
COc1ccc(CCNCC2CCCO2)cc1 (stereo not drawn)	?	28.2µM	i	nt	nt	?
CCCCCCC(=O)CCCCCC/C=C/C[C@@H](O)[C@H](O)[C@@](N)(CO)C(=O)O	nt	nt	nt	i[12.7 µM]	nt	nt
C/C(=N\NC(=S)Nc1ccccc1)c1c(O)n(C)c(=O)n(C)c1=O	i	18µM	i	1.3µM	i	i
COC(=O)C1=C(c2ccccc2OCc2ccccc2)C[C@@H]2CC[C@H]1N2C(=O)NCc1ccc(N(C)C)cc1	i	20µM	?	i[0.501 µM]	?	28.2µM
Cc1nc2cnc(N3CCNCC3)nc2n(C)c1=O	nt	nt	nt	i[12.7 µM]	nt	nt
CNS(=O)(=O)c1ccc(N=Cc2c(O)n(-c3ccc(C)cc3)c(=O)[nH]c2=O)cc1	i	i	i	nt	i	i
CC(C)CC1C(C#N)=C(N)Oc2c1c(=O)oc1ccccc21 (stereo not drawn)	i	45µM	i	i	i	i
CC[N+](C)(CC)CCOC(=O)C(O)(c1ccccc1)c1ccccc1	nt	nt	nt	i[12.7 µM]	nt	nt
COc1ccc(NS(=O)(=O)c2ccc(OCC(=O)N3CCN(C)CC3)cc2)cc1Cl	i	i	i	79.4µM	i	i
C(#CCN1CCCCC1)COCc1ccccc1	i	i	i	nt	i	i
CCOC(=O)C1(c2ccccc2)Oc2ccccc2C(c2ccc(OC)cc2)=C1C(=O)OC (stereo not drawn)	i	i	i	22µM	i	nt
COc1ccc(-n2cnc3cc(C(=O)N4CCC5(CC4)OCCO5)ccc32)cc1	i	i	i	i	nt	i
O=C1NC(=S)N(Cc2ccco2)C(=O)/C1=C\c1cccs1	nt	nt	nt	3.2µM	nt	nt
CC(=O)OCC1=C(C(=O)O)N2C(=O)C(NC(=O)CCCC(N)C(=O)O)C2SC1 (stereo not drawn)	nt	nt	nt	i[2.33 µM]	nt	nt
SMILES	HP1b chromo inh	JMJD2A Tudor inh	Six1-Eya2 blk	G9a inh	CtBP-E1A blk	BAZ2B inh
COc1cccc(C(C(=O)NCc2ccco2)N(Cc2ccco2)C(=O)Cn2nnc3ccccc32)c1 (stereo not drawn)	i	i	i	i	i	i
C=C[C@@H]1CN2CC[C@H]1C[C@H]2[C@H](O)c1ccnc2ccccc12	nt	nt	nt	i	nt	nt
Cc1ccccc1NC1=NCC(C)S1 (stereo not drawn)	i	i	i	i	i	i
N#Cc1ccc(CN2CCCC3(CCN(C(=O)Oc4ccccc4)CC3)C2)cc1	nt	nt	nt	i[12.7 µM]	nt	nt
O=[N+]([O-])/C(Cl)=C1\NCCN1Cc1ccc(Cl)nc1	i	i	i	i	i	i
O=C1CN=C(c2ccccc2)c2cc(Cl)ccc2N1CC1CC1	nt	nt	nt	i[12.7 µM]	nt	nt
On1ccccc1=S	?	3.55µM	?	1.12µM	?	i
CCC(=O)N1CC(=O)Nc2ccc(C)cc2C1c1ccc(F)cc1 (stereo not drawn)	i	i	nt	i	nt	i
CC(C)CN1CC2(CCN(C(=O)c3ccncc3)CC2)C1	nt	nt	nt	i[12.7 µM]	nt	nt
NC(Cc1nc2ccccc2[nH]1)c1ccc(Cl)cc1 (stereo not drawn)	i	i	i	39.8µM	i	i
CC1=C(C(=O)O)N2C(=O)C(NC(=O)Cc3ccccc3)C2SC1 (stereo not drawn)	i	i	i	10µM	i	i
CCN(CC)c1ccc(/C=C2/C(=O)NC(=O)N(Cc3ccco3)C2=O)cc1	i	?	i	?	i	40µM
CCCCCCn1c(O)c(C=Nc2c(C)n(C)n(-c3ccccc3)c2=O)c(=O)[nH]c1=O	i	i	i	i[12.7 µM]	i	i
c1ccc(C2(N3CCCCC3)CCCCC2)cc1	i	i	i	nt	i	nt
COC(C(=O)C(O)C(C)O)C1Cc2cc3cc(OC4CC(OC5CC(O)C(OC)C(C)O5)C(OC(C)=O)C(C)O4)c(C)c(O)c3c(O)c2C(=O)C1OC1CC(OC2CC(OC3CC(C)(O)C(OC(C)=O)C(C)O3)C(O)C(C)O2)C(O)C(C)O1 (stereo not drawn)	nt	nt	nt	i	nt	nt
Clc1ccc(COC(Cn2ccnc2)c2ccc(Cl)cc2Cl)c(Cl)c1 (stereo not drawn)	i	39.8µM	i	i[2.33 µM]	i	22.4µM
N#CC(C#N)=NNc1ccc([N+](=O)[O-])cc1	?	?	i	31.6µM	i	39.8µM
Cn1c(O)c(/C=C2\C=c3ccccc3=NC2=O)c(=O)n(C)c1=O	i	i	i	39.8µM	i	i
Cc1ccc(N/N=C/c2c(O)n(-c3ccccc3)c(=O)[nH]c2=O)cc1	i	i	i	3.2µM	i	i
CCCCCCOc1ccc(CN2CCN(CC)CC2)cc1	i	i	i	56µM	i	?
C[C@@H]1C(=O)O[C@H]2CC34[C@H]5C[C@@H](C(C)(C)C)[C@]36[C@@H](OC(=O)[C@@H]6O)O[C@@]4(C(=O)O5)[C@]21O (stereo partly drawn)	i	i	i	i[12.7 µM]	i	i
Cc1ccccc1C1=NCC(=O)N(CC(=O)NCc2ccco2)c2sc3c(c21)CCCC3	i	89.1µM	i	i[12.7 µM]	i	i
O=C(c1ccc2nc(-c3ccco3)c(-c3ccco3)nc2c1)N1CCC2(CC1)OCCO2	i	89.1µM	i	?	i	56.2µM
CCOCCCn1c(N)c(C(=O)Nc2sc3c(c2C(=O)OC)CCCC3)c2nc3ccccc3nc21	i	i	i	5.62µM	i	?
Cc1ccc(NS(=O)(=O)c2ccc(OCC(=O)N3CCN(C)CC3)cc2)cc1	i	i	i	nt	i	i
C[C@@H]1CC[C@H]2[C@@H](C)C(=O)O[C@@H]3OC4(C)CC[C@@H]1[C@]32OO4	nt	nt	nt	i	nt	nt
COC(=O)C(O)(c1ccc(NC(=S)NC(=O)c2ccc(Cl)cc2Cl)c(C)c1)C(F)(F)F (stereo not drawn)	i	79µM	i	i	i	i
CCCc1cc(=O)oc2cc(OCC(=O)N3CCN(Cc4ccc5c(c4)OCO5)CC3)ccc12	i	i	i	i	i	50.1µM
